# The campaign covered roughly 5,500 compounds. About 2,000 (36%) were called active. Inconclusive results (about 18%) are left out. This is one part of the list. Unmarked numbers belong to inactive results. Cut-off read from the data, not from the text of the source: active = normalized growth mostly below about 0.91 (no sharp cut-off); inconclusive = no clear call, values can overlap the other calls; inactive = mostly above about 0.92.
# Test: chemical genetic growth profiling, strain panel (AID 1159580);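 note: tested at 20 µM; growth read once vehicle control cultures reached saturation at 30 °C; 1 = growth at the plate median or of vehicle wells; lower values mean less growth of the strain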
# Settings: S. cerevisiae deletion strains, growth OD
smiles,measurement,setting,value
CC(C)=CCC/C(C)=C/CC/C(C)=C/CSc1ccccc1C(=O)O,normalized growth,"locus YAL013W, strain DEP1, hits give low values",0.944
same,normalized growth,"locus YAL040C, strain CLN3, hits give low values",1.04
same,normalized growth,"locus YCL061C, strain MRC1 (second series), hits give low values",0.938 (active)
same,normalized growth,"locus YDR363W, strain ESC2, hits give low values",0.896
same,normalized growth,"locus YER002W, strain NOP16, hits give low values",0.958
same,normalized growth,"locus YGR078C, strain PAC10, hits give low values",0.928
same,normalized growth,"locus YGR229C, strain SMI1, hits give low values",0.742 (active)
same,normalized growth,"locus YNL175C, strain NOP13, hits give low values",0.956
same,normalized growth,"locus YNL197C, strain WHI3, hits give low values",0.965
same,normalized growth,"locus YNL224C, strain SQS1, hits give low values",0.974
same,normalized growth,"locus YOR083W, strain WHI5 (second series), hits give low values",0.855 (active)
CC(=O)OC/C=C(\C)CC/C=C(\C)CC/C=C(\C)CC/C=C(\C)CC/C=C(\C)CC/C=C(\C)CC/C=C(\C)CC/C=C(\C)CCC=C(C)C,normalized growth,"locus YAL021C, strain ccr4, hits give low values",0.991
same,normalized growth,"locus YAL026C, strain drs2, hits give low values",0.973
same,normalized growth,"locus YAL030W, strain snc1, hits give low values",0.977
same,normalized growth,"locus YBL061C, strain skt5, hits give low values",0.981
same,normalized growth,"locus YBR009C, strain hhf1, hits give low values",0.98
same,normalized growth,"locus YBR023C, strain chs3, hits give low values",0.991
same,normalized growth,"locus YBR171W, strain sec66, hits give low values",0.98
same,normalized growth,"locus YBR231C, strain swc5, hits give low values",0.992
same,normalized growth,"locus YBR279W, strain paf1, hits give low values",0.987
same,normalized growth,"locus YCL011C, strain gbp2, hits give low values",0.959
same,normalized growth,"locus YCL016C, strain dcc1, hits give low values",0.981
same,normalized growth,"locus YCL061C, strain MRC1, hits give low values",0.997
same,normalized growth,"locus YCL069W, strain vba3, hits give low values",1
same,normalized growth,"locus YCR088W, strain abp1, hits give low values",0.995
same,normalized growth,"locus YDL005C, strain med2, hits give low values",0.976
same,normalized growth,"locus YDL040C, strain nat1, hits give low values",0.998
same,normalized growth,"locus YDR001C, strain nth1, hits give low values",0.966
same,normalized growth,"locus YDR069C, strain doa4, hits give low values",0.978
same,normalized growth,"locus YDR137W, strain rgp1, hits give low values",0.984
same,normalized growth,"locus YDR159W, strain sac3, hits give low values",1.02
same,normalized growth,"locus YDR195W, strain ref2",0.984
same,normalized growth,"locus YDR297W, strain sur2, hits give low values",0.993
same,normalized growth,"locus YDR334W, strain swr1, hits give low values",0.943
same,normalized growth,"locus YDR335W, strain msn5, hits give low values",0.982
same,normalized growth,"locus YDR392W, strain spt3, hits give low values",0.976
same,normalized growth,"locus YEL003W, strain gim4, hits give low values",0.98
same,normalized growth,"locus YEL037C, strain rad23, hits give low values",0.976
same,normalized growth,"locus YEL061C, strain CIN8 (second series), hits give low values",0.973
same,normalized growth,"locus YER015W, strain faa2, hits give low values",0.971
same,normalized growth,"locus YER016W, strain bim1, hits give low values",0.99
same,normalized growth,"locus YER111C, strain swi4, hits give low values",0.984
same,normalized growth,"locus YER155C, strain BEM2 (second series), hits give low values",1
same,normalized growth,"locus YFR010W, strain ubp6, hits give low values",0.967
same,normalized growth,"locus YGL167C, strain pmr1, hits give low values",0.981
same,normalized growth,"locus YGL173C, strain kem1, hits give low values",0.974
same,normalized growth,"locus YGL227W, strain vid30, hits give low values",0.987
same,normalized growth,"locus YGL240W, strain doc1, hits give low values",1.01
same,normalized growth,"locus YGL253W, strain hxk2, hits give low values",0.964
same,normalized growth,"locus YHR013C, strain ard1, hits give low values",0.969
same,normalized growth,"locus YHR027C, strain rpn1, hits give low values",0.974
same,normalized growth,"locus YHR030C, strain SLT2, hits give low values",1.04
same,normalized growth,"locus YHR079C, strain IRE1, hits give low values",1.04
same,normalized growth,"locus YHR142W, strain chs7, hits give low values",0.917
same,normalized growth,"locus YJL092W, strain hpr5, hits give low values",0.985
same,normalized growth,"locus YJL095W, strain BCK1 (second series), hits give low values",0.987
same,normalized growth,"locus YJL095W, strain BCK1, hits give low values",1.02
same,normalized growth,"locus YJL115W, strain asf1, hits give low values",0.951
same,normalized growth,"locus YJL129C, strain trk1, hits give low values",0.931
same,normalized growth,"locus YJL154C, strain vps35, hits give low values",0.971
same,normalized growth,"locus YJL164C, strain tpk1, hits give low values",0.976
same,normalized growth,"locus YJL166W, strain qcr8, hits give low values",0.99
same,normalized growth,"locus YJL187C, strain SWE1, hits give low values",0.986
same,normalized growth,"locus YJR066W, strain TOR1, hits give low values",1.01
same,normalized growth,"locus YKL160W, strain elf1, hits give low values",0.98
same,normalized growth,"locus YKR026C, strain gcn3, hits give low values",0.988
same,normalized growth,"locus YKR091W, strain srl3, hits give low values",0.984
same,normalized growth,"locus YLL001W, strain dnm1, hits give low values",0.968
same,normalized growth,"locus YLL026W, hits give low values",0.974
same,normalized growth,"locus YLL041C, strain sdh2, hits give low values",0.991
same,normalized growth,"locus YLR027C, strain aat2, hits give low values",0.997
same,normalized growth,"locus YLR113W, strain HOG1, hits give low values",0.991
same,normalized growth,"locus YLR221C, strain rsa3, hits give low values",0.942
same,normalized growth,"locus YLR258W, strain gsy2, hits give low values",0.997
same,normalized growth,"locus YLR262C, strain YPT6 (second series), hits give low values",0.996
same,normalized growth,"locus YLR320W, strain mms22, hits give low values",0.991
same,normalized growth,"locus YLR342W, strain FKS1, hits give low values",0.99
same,normalized growth,"locus YLR357W, strain rsc2, hits give low values",0.987
same,normalized growth,"locus YLR370C, strain arc18, hits give low values",0.994
same,normalized growth,"locus YLR384C, strain iki3, hits give low values",0.985
same,normalized growth,"locus YML120C, strain ndi1, hits give low values",0.977
same,normalized growth,"locus YMR058W, strain fet3, hits give low values",0.984
same,normalized growth,"locus YMR125W, strain sto1, hits give low values",0.939
same,normalized growth,"locus YMR129W, hits give low values",0.982
same,normalized growth,"locus YMR205C, strain PFK2, hits give low values",0.958
same,normalized growth,"locus YMR231W, strain pep5, hits give low values",0.989
same,normalized growth,"locus YNL071W, strain lat1, hits give low values",0.987
same,normalized growth,"locus YNL183C, strain NPR1, hits give low values",1.01
same,normalized growth,"locus YNL209W, strain ssb2, hits give low values",1
same,normalized growth,"locus YNL248C, strain rpa49, hits give low values",0.964
same,normalized growth,"locus YNL322C, strain KRE1 (second series), hits give low values",0.97
same,normalized growth,"locus YNR049C, strain mso1, hits give low values",0.975
same,normalized growth,"locus YOR001W, strain rrp6, hits give low values",1
same,normalized growth,"locus YOR070C, strain gyp1, hits give low values",0.984
same,normalized growth,"locus YOR080W, strain dia2, hits give low values",0.978
same,normalized growth,"locus YOR083W, strain WHI5, hits give low values",0.97
same,normalized growth,"locus YOR106W, strain vam3, hits give low values",0.909
same,normalized growth,"locus YOR231W, strain MKK1, hits give low values",1.02
same,normalized growth,"locus YOR265W, strain rbl2, hits give low values",0.996
same,normalized growth,"locus YOR270C, strain vph1, hits give low values",0.879
same,normalized growth,"locus YOR290C, strain snf2, hits give low values",0.941
same,normalized growth,"locus YPL051W, strain arl3, hits give low values",1
same,normalized growth,"locus YPL078C, strain atp4, hits give low values",0.977
same,normalized growth,"locus YPL106C, strain sse1, hits give low values",0.997
same,normalized growth,"locus YPL240C, strain hsp82, hits give low values",0.968
same,normalized growth,"locus YPL256C, strain CLN2, hits give low values",1.02
